Results reported in the antibiotic and cytotoxicity screens of Wong et al. (2023).
The campaign covered roughly 39,000 compounds. About 3,300 (8.5%) were called active. The sample as a whole holds a higher share of actives than the screen did.

Each compound was assayed on HepG2 (assay: cytotoxicity call (relative viability < 0.9)). Conditions: 10 µM.

SMILES	cytotoxicity call
C[C@@H]1CN([C@H](C)CO)C(=O)c2cc(NC(=O)NC3CCCCC3)ccc2O[C@H]1CN(C)Cc1ccc(Oc2ccccc2)cc1	inactive
C[C@H](CO)N1C[C@H](C)[C@H](CN(C)S(=O)(=O)c2ccc(Cl)cc2)Oc2c(NC(=O)c3cnccn3)cccc2C1=O	inactive
COc1ccc(S(=O)(=O)Nc2cccc3c2O[C@H](CN(C)C(=O)Nc2c(C)noc2C)[C@@H](C)CN([C@H](C)CO)C3=O)cc1	active
O[C@@H](Cc1ccccc1)[C@@H](/C=C/C1CC1)N(CC#Cc1ccccc1)Cc1ccccc1Br	inactive
C[C@@H]1CN([C@@H](C)CO)C(=O)c2cccc(NC(=O)C3CCCCC3)c2O[C@H]1CN(C)C(=O)Nc1cccc2ccccc12	inactive
C[C@@H]1CCCCO[C@H](CN(C)S(=O)(=O)c2cccs2)[C@@H](C)CN([C@H](C)CO)C(=O)c2cc(NC(=O)Nc3ccccc3)ccc2O1	inactive
C[C@@H]1CCCCO[C@H](CN(C)Cc2ccc3c(c2)OCO3)[C@@H](C)CN([C@H](C)CO)C(=O)c2cc(NC(=O)NC3CCCCC3)ccc2O1	inactive
C[C@H]1CN([C@@H](C)CO)C(=O)c2cc(NC(=O)CCC(F)(F)F)ccc2O[C@@H]1CN(C)Cc1ccc(-c2ccccc2)cc1	active
C[C@@H]1CCCCO[C@H](CN(C)Cc2ccccc2)[C@@H](C)CN([C@@H](C)CO)C(=O)c2cc(NC(=O)Cc3ccccc3)ccc2O1	active
C[C@@H]1CN([C@@H](C)CO)C(=O)c2cc(NC(=O)CCC(F)(F)F)ccc2O[C@@H]1CN(C)Cc1ccc(-c2ccccc2)cc1	inactive
C[C@@H]1CN([C@H](C)CO)C(=O)Cc2cc(NC(=O)Nc3cccc4ccccc34)ccc2O[C@H]1CN(C)C(=O)NC1CCCCC1	inactive
C[C@H]1CN([C@@H](C)CO)C(=O)Cc2cc(NC(=O)NC3CCCCC3)ccc2O[C@@H]1CN(C)Cc1ccc(Cl)c(Cl)c1	inactive
C[C@H](CO)N1C[C@H](C)[C@@H](CN(C)S(=O)(=O)c2cccs2)Oc2ccc(NC(=O)Cn3cnnn3)cc2C1=O	inactive
Cc1ccc(S(=O)(=O)N2C[C@@H](O)COC[C@H]3O[C@H](CC(=O)NCc4ccc(Cl)c(Cl)c4)CC[C@@H]32)cc1	inactive
C[C@@H]1CCCCO[C@H](CN(C)C(=O)Nc2ccccc2)[C@H](C)CN([C@H](C)CO)C(=O)c2cc(NC(=O)c3ccncc3)ccc2O1	inactive
O=C(C[C@H]1CC[C@@H]2[C@H](COC[C@@H](O)CN2C(=O)Nc2cccc(F)c2)O1)NCCCN1CCOCC1	inactive
C[C@H](CO)N1C[C@H](C)[C@@H](CN(C)S(=O)(=O)c2ccc(F)cc2)Oc2ccc(NC(=O)Nc3ccc(C(F)(F)F)cc3)cc2C1=O	inactive
C[C@@H]1CN([C@H](C)CO)C(=O)Cc2cc(NC(=O)c3ccncc3)ccc2O[C@H]1CN(C)Cc1ccc(C(=O)O)cc1	inactive
C[C@@H]1CN([C@@H](C)CO)C(=O)Cc2cc(NC(=O)Nc3ccccc3)ccc2O[C@H]1CN(C)Cc1ccc(Cl)c(Cl)c1	inactive
Cc1noc(C)c1S(=O)(=O)N(C)C[C@@H]1Oc2ccc(NS(=O)(=O)c3cn(C)cn3)cc2CC(=O)N([C@H](C)CO)C[C@@H]1C	inactive
CC(C)NCC(O)c1ccc(O)c(O)c1.Cl (configuration not stated)	active
C[C@H](CO)N1C[C@H](C)[C@H](CN(C)C(=O)Nc2ccc3c(c2)OCO3)Oc2ccc(NC(=O)c3ccncc3)cc2CC1=O	inactive
C[C@@H]1CN([C@H](C)CO)C(=O)c2cc(NS(=O)(=O)c3ccc(Cl)cc3)ccc2O[C@@H](C)CCCCO[C@@H]1CN(C)C(=O)Cc1ccccc1	active

SMILES	cytotoxicity call
CCN(CC)CCOCCOC(=O)C1(c2ccccc2)CCCC1.O=C(O)CC(O)(CC(=O)O)C(=O)O	active
C[C@@H]1CN([C@H](C)CO)C(=O)Cc2cc(NC(=O)Nc3ccc(C(F)(F)F)cc3)ccc2O[C@@H]1CN(C)Cc1ccccc1	active
COc1ccccc1-c1ccc2c(c1)O[C@H](CN(C)CC1CCOCC1)[C@H](C)CN([C@@H](C)CO)S2(=O)=O	inactive
CNC[C@H]1Oc2c(NS(=O)(=O)c3cn(C)cn3)cccc2C(=O)N([C@@H](C)CO)C[C@H]1C	inactive
COc1ccc([C@@H]([C@H](Cc2ccccc2)OC(C)=O)N2C[C@@H](OC(C)=O)[C@@H]3C(=NO[C@H]3c3ccccc3)[C@@H]2Cc2ccccc2)cc1	inactive
C[C@@H]1CCCCO[C@H](CN(C)S(=O)(=O)c2ccccc2)[C@@H](C)CN([C@H](C)CO)C(=O)c2cc(NC(=O)C3CCCCC3)ccc2O1	inactive
C[C@H](CO)N1C[C@H](C)[C@H](CN(C)C(=O)Nc2ccccc2)Oc2ccc(NS(C)(=O)=O)cc2CC1=O	inactive
COC(=O)[C@@H](N)c1cccc(Cl)c1	inactive
Cn1c(=O)c2c(nc(N3CCNCC3)n2CC(=O)c2ccc(Cl)cc2)n(C)c1=O	inactive
CO[C@H]1CCCNC1	inactive
C[C@@H]1CCCCO[C@@H](CN(C)S(=O)(=O)c2ccc(Cl)cc2)[C@H](C)CN([C@@H](C)CO)C(=O)c2cc(NC(=O)Nc3ccc4c(c3)OCO4)ccc2O1	inactive
C[C@H](CO)N1C[C@H](C)[C@@H](CN(C)C(=O)c2ccncc2)Oc2cc(C#Cc3ccncc3)ccc2S1(=O)=O	active
C[C@@H]1CCCCO[C@H](CN(C)C(=O)C2CCCCC2)[C@H](C)CN([C@@H](C)CO)C(=O)c2cc(NC(=O)Nc3ccc(F)cc3)ccc2O1	inactive
C[C@@H]1CN([C@@H](C)CO)C(=O)Cc2cc(NC(=O)Nc3ccccc3)ccc2O[C@@H]1CN(C)Cc1ccc(Cl)c(Cl)c1	active
Cn1cnnc1Sc1c([N+](=O)[O-])ncn1C	inactive
C[C@@H]1CN([C@H](C)CO)C(=O)Cc2cc(NC(=O)Nc3cccc4ccccc34)ccc2O[C@H]1CN(C)Cc1ccc2c(c1)OCO2	inactive
COc1ccc(NC(=O)Nc2ccc3c(c2)C(=O)N([C@H](C)CO)C[C@@H](C)[C@@H](CN(C)Cc2ccccc2)OCCCC[C@H](C)O3)cc1	inactive
CC(C)NC(=O)Nc1ccc2c(c1)CC(=O)N([C@@H](C)CO)C[C@@H](C)[C@H](CN(C)Cc1ccc(-c3ccccc3)cc1)O2	inactive
C[C@@H]1CN([C@H](C)CO)C(=O)c2cc(NC(=O)Cn3cnnn3)ccc2O[C@H]1CN(C)S(=O)(=O)c1ccc(F)cc1	inactive
C[C@@H]1CCCCO[C@H](CN(C)C(=O)Nc2cccc3ccccc23)[C@@H](C)CN([C@@H](C)CO)C(=O)c2cc(NC(=O)Cc3ccccc3)ccc2O1	inactive
C[C@H]1CN([C@@H](C)CO)S(=O)(=O)c2ccc(C#Cc3ccncc3)cc2O[C@@H]1CN(C)C(=O)C1CCC1	inactive
Cc1noc(C)c1NC(=O)N(C)C[C@@H]1Oc2ccc(NS(=O)(=O)c3c(C)noc3C)cc2C(=O)N([C@@H](C)CO)C[C@H]1C	inactive
C[C@H]1CCCCO[C@@H](CN(C)C(=O)Nc2ccc3c(c2)OCO3)[C@@H](C)CN([C@@H](C)CO)C(=O)c2cc(NC(=O)C3CCCCC3)ccc2O1	inactive

SMILES	cytotoxicity call
COc1ccc(S(=O)(=O)Nc2ccc3c(c2)CC(=O)N([C@@H](C)CO)C[C@H](C)[C@@H](CN(C)C(=O)Nc2c(C)noc2C)O3)cc1	inactive
CC(=O)NS(=O)(=O)c1ccc(N)cc1 [listing 1 of 2 here]	inactive
CO[C@@H]1CN(C)C(=O)c2cc(NS(=O)(=O)c3cn(C)cn3)ccc2OC[C@@H](C)N(CC2CC2)C[C@H]1C	inactive
COc1cc(CCC(=O)O)oc(=O)c1	inactive
Cc1ccc(S(=O)(=O)Nc2ccc3c(c2)C(=O)N([C@@H](C)CO)C[C@@H](C)[C@H](CN(C)C(=O)Nc2ccc(C(F)(F)F)cc2)OCCCC[C@@H](C)O3)cc1	inactive
COc1ccc(NC(=O)N(C)C[C@H]2OCCCC[C@H](C)Oc3ccc(NC(=O)NC4CCCCC4)cc3C(=O)N([C@H](C)CO)C[C@@H]2C)cc1	inactive
NCc1nc(-c2ccccc2)no1	inactive
CO[C@H]1CN(C)C(=O)c2cc(NC(=O)Nc3ccccc3F)ccc2OC[C@@H](C)N(Cc2ccccc2C(=O)O)C[C@H]1C	inactive
COc1ccc(NC(=O)Nc2cccc3c2O[C@@H](CN(C)Cc2ccc(Oc4ccccc4)cc2)[C@@H](C)CN([C@@H](C)CO)C3=O)cc1	active
C[C@@H]1CCCCO[C@@H](CN(C)Cc2ccc(Cl)c(Cl)c2)[C@H](C)CN([C@@H](C)CO)C(=O)c2cc(NS(=O)(=O)c3ccc(F)cc3)ccc2O1	active
COc1cc2c(cc1OC)CN(C(=O)[C@H]1[C@@H]3C(=O)O[C@@H](c4ccccc4)[C@@H](c4ccccc4)N3[C@@H](c3ccccc3OCCO)[C@]13C(=O)Nc1ccc(C#CC4=CCCCC4)cc13)CC2	inactive
O=C(Nn1cnnc1)c1ccccc1	inactive
Cc1cc(C)c2c(c1)[C@@H](N(Cc1cc(C(F)(F)F)cc(C(F)(F)F)c1)c1nnn(C)n1)CCCN2C[C@H]1CC[C@H](C(=O)O)CC1	active
CC(C)CC#Cc1ccc2c(c1)O[C@H](CN(C)Cc1cncnc1)[C@H](C)CN([C@@H](C)CO)S2(=O)=O	inactive
CN1C(=O)c2cc(NC(=O)c3ccc(F)cc3)ccc2OC[C@@H]2O[C@H](CC(=O)N3CCOCC3)CC[C@@H]21	inactive
CC(=O)NS(=O)(=O)c1ccc(N)cc1 [listing 2 of 2 here]	active
C/C=C/c1ccc2c(c1)O[C@H](CN(C)S(=O)(=O)c1ccccc1OC)[C@@H](C)CN([C@H](C)CO)S2(=O)=O	inactive
C[C@@H]1CN([C@@H](C)CO)C(=O)Cc2cc(NC(=O)Nc3ccc(C(F)(F)F)cc3)ccc2O[C@H]1CN(C)Cc1ccc(C(=O)O)cc1	inactive
C[C@H](CO)N1C[C@H](C)[C@@H](CN(C)C(=O)Nc2ccc3c(c2)OCO3)Oc2ccc(NC(=O)CCN3CCOCC3)cc2CC1=O	inactive
C[C@@H]1CN([C@H](C)CO)C(=O)CCCn2cc(nn2)CO[C@H]1CN(C)C(=O)Nc1ccc(C(C)(C)C)cc1	inactive
C=C1SC(Nc2c(C)cccc2C)=NC12CCCCC2	active
